# According to PubChem BioAssay AID1159580 (chemical genetic matrix, 2015):
# The campaign covered roughly 5,500 compounds. About 2,000 (36%) were called active. Another 18% or so got no clear call; they are omitted. The list shows a part of the results. A number with no mark means an inactive call. Rule as the data show it: active = normalized growth mostly below about 0.91 (no sharp cut-off); inconclusive = no clear call, values can overlap the other calls; inactive = mostly above about 0.92.
# Test: chemical genetic growth profiling, strain panel (AID 1159580);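 also: tested at 20 µM; growth read once vehicle control cultures reached saturation at 30 °C; 1 = growth at the plate median or of vehicle wells; lower values mean less growth of the strain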
# Conditions: S. cerevisiae deletion strains, growth OD
compound,measurement,setting,value
COc1cc(O)c(C(=O)/C=C/c2ccc(O)c(OC)c2)c(OC)c1,normalized growth,"locus YAL021C, strain ccr4, hits give low values",0.948
same,normalized growth,"locus YAL026C, strain drs2, hits give low values",0.896 (active)
same,normalized growth,"locus YAL030W, strain snc1, hits give low values",0.972
same,normalized growth,"locus YBL061C, strain skt5, hits give low values",0.983
same,normalized growth,"locus YBR009C, strain hhf1, hits give low values",0.948
same,normalized growth,"locus YBR023C, strain chs3, hits give low values",0.979
same,normalized growth,"locus YBR171W, strain sec66, hits give low values",0.971
same,normalized growth,"locus YBR231C, strain swc5, hits give low values",0.951
same,normalized growth,"locus YBR279W, strain paf1, hits give low values",0.989
same,normalized growth,"locus YCL011C, strain gbp2, hits give low values",0.947
same,normalized growth,"locus YCL016C, strain dcc1, hits give low values",0.981
same,normalized growth,"locus YCL061C, strain MRC1, hits give low values",0.984
same,normalized growth,"locus YCL069W, strain vba3, hits give low values",0.972
same,normalized growth,"locus YCR088W, strain abp1, hits give low values",0.976
same,normalized growth,"locus YDL005C, strain med2, hits give low values",0.976
same,normalized growth,"locus YDL040C, strain nat1, hits give low values",0.975
same,normalized growth,"locus YDR001C, strain nth1, hits give low values",0.98
same,normalized growth,"locus YDR069C, strain doa4, hits give low values",0.907
same,normalized growth,"locus YDR137W, strain rgp1, hits give low values",0.947
same,normalized growth,"locus YDR159W, strain sac3, hits give low values",0.941
same,normalized growth,"locus YDR195W, strain ref2",0.972
same,normalized growth,"locus YDR297W, strain sur2, hits give low values",0.975
same,normalized growth,"locus YDR334W, strain swr1, hits give low values",0.936
same,normalized growth,"locus YDR335W, strain msn5, hits give low values",0.973
same,normalized growth,"locus YDR392W, strain spt3, hits give low values",0.532 (active)
same,normalized growth,"locus YEL003W, strain gim4, hits give low values",0.82 (active)
same,normalized growth,"locus YEL037C, strain rad23, hits give low values",0.949
same,normalized growth,"locus YEL061C, strain CIN8 (second series), hits give low values",0.977
same,normalized growth,"locus YER015W, strain faa2, hits give low values",0.973
same,normalized growth,"locus YER016W, strain bim1, hits give low values",0.981
same,normalized growth,"locus YER111C, strain swi4, hits give low values",0.965
same,normalized growth,"locus YER155C, strain BEM2 (second series), hits give low values",0.83 (active)
same,normalized growth,"locus YFR010W, strain ubp6, hits give low values",0.899 (active)
same,normalized growth,"locus YGL167C, strain pmr1, hits give low values",0.975
same,normalized growth,"locus YGL173C, strain kem1, hits give low values",0.962
same,normalized growth,"locus YGL227W, strain vid30, hits give low values",0.987
same,normalized growth,"locus YGL240W, strain doc1, hits give low values",0.928
same,normalized growth,"locus YGL253W, strain hxk2, hits give low values",0.877 (active)
same,normalized growth,"locus YHR013C, strain ard1, hits give low values",0.902
same,normalized growth,"locus YHR027C, strain rpn1, hits give low values",0.965
same,normalized growth,"locus YHR030C, strain SLT2, hits give low values",0.96
same,normalized growth,"locus YHR079C, strain IRE1, hits give low values",0.973
same,normalized growth,"locus YHR142W, strain chs7, hits give low values",0.923
same,normalized growth,"locus YJL092W, strain hpr5, hits give low values",0.961
same,normalized growth,"locus YJL095W, strain BCK1 (second series), hits give low values",0.979
same,normalized growth,"locus YJL095W, strain BCK1, hits give low values",0.982
same,normalized growth,"locus YJL115W, strain asf1, hits give low values",0.969
same,normalized growth,"locus YJL129C, strain trk1, hits give low values",0.965
same,normalized growth,"locus YJL154C, strain vps35, hits give low values",0.987
same,normalized growth,"locus YJL164C, strain tpk1, hits give low values",0.889 (active)
same,normalized growth,"locus YJL166W, strain qcr8, hits give low values",0.94
same,normalized growth,"locus YJL187C, strain SWE1, hits give low values",0.979
same,normalized growth,"locus YJR066W, strain TOR1, hits give low values",0.926
same,normalized growth,"locus YKL160W, strain elf1, hits give low values",0.968
same,normalized growth,"locus YKR026C, strain gcn3, hits give low values",0.977
same,normalized growth,"locus YKR091W, strain srl3, hits give low values",0.985
same,normalized growth,"locus YLL001W, strain dnm1, hits give low values",0.984
same,normalized growth,"locus YLL026W, hits give low values",0.972
same,normalized growth,"locus YLL041C, strain sdh2, hits give low values",0.961
same,normalized growth,"locus YLR027C, strain aat2, hits give low values",0.928
same,normalized growth,"locus YLR113W, strain HOG1, hits give low values",0.967
same,normalized growth,"locus YLR221C, strain rsa3, hits give low values",0.908
same,normalized growth,"locus YLR258W, strain gsy2, hits give low values",0.961
same,normalized growth,"locus YLR262C, strain YPT6 (second series), hits give low values",0.884
same,normalized growth,"locus YLR320W, strain mms22, hits give low values",0.947
same,normalized growth,"locus YLR342W, strain FKS1, hits give low values",0.961
same,normalized growth,"locus YLR357W, strain rsc2, hits give low values",0.983
same,normalized growth,"locus YLR370C, strain arc18, hits give low values",0.977
same,normalized growth,"locus YLR384C, strain iki3, hits give low values",0.992
same,normalized growth,"locus YML120C, strain ndi1, hits give low values",0.975
same,normalized growth,"locus YMR058W, strain fet3, hits give low values",0.812 (active)
same,normalized growth,"locus YMR125W, strain sto1, hits give low values",0.899
same,normalized growth,"locus YMR129W, hits give low values",0.981
same,normalized growth,"locus YMR205C, strain PFK2, hits give low values",0.988
same,normalized growth,"locus YMR231W, strain pep5, hits give low values",0.942
same,normalized growth,"locus YNL071W, strain lat1, hits give low values",0.877 (active)
same,normalized growth,"locus YNL183C, strain NPR1, hits give low values",0.955
same,normalized growth,"locus YNL209W, strain ssb2, hits give low values",0.986
same,normalized growth,"locus YNL248C, strain rpa49, hits give low values",0.906
same,normalized growth,"locus YNL322C, strain KRE1 (second series), hits give low values",0.985
same,normalized growth,"locus YNR049C, strain mso1, hits give low values",0.977
same,normalized growth,"locus YOR001W, strain rrp6, hits give low values",0.922
same,normalized growth,"locus YOR070C, strain gyp1, hits give low values",0.962
same,normalized growth,"locus YOR080W, strain dia2, hits give low values",0.986
same,normalized growth,"locus YOR083W, strain WHI5, hits give low values",0.98
same,normalized growth,"locus YOR106W, strain vam3, hits give low values",0.896
same,normalized growth,"locus YOR231W, strain MKK1, hits give low values",0.967
same,normalized growth,"locus YOR265W, strain rbl2, hits give low values",0.965
same,normalized growth,"locus YOR270C, strain vph1, hits give low values",0.845
same,normalized growth,"locus YOR290C, strain snf2, hits give low values",0.939
same,normalized growth,"locus YPL051W, strain arl3, hits give low values",0.928
same,normalized growth,"locus YPL078C, strain atp4, hits give low values",0.972
same,normalized growth,"locus YPL106C, strain sse1, hits give low values",0.911
same,normalized growth,"locus YPL240C, strain hsp82, hits give low values",0.976
same,normalized growth,"locus YPL256C, strain CLN2, hits give low values",0.928
